# Inconclusive results are not listed. Entries that show only a call come without a potency. Activity calls are given as the source filed them. Calls follow the shape of the dose curve; as a rule, active = well fitted inhibition curve with a large enough effect; inconclusive = small, poorly fitted or top-dose-only effect; inactive = flat fitted curve, though single readings scatter.
# Biological target: Luciferin 4-monooxygenase (Photinus pyralis) (UniProt P08659)
# Assay: Counterscreen Assay for Enhancers of SMN2 Splice Variant Expression: Interaction with Luciferase Reporter for Probe SAR
# Conditions: purified firefly luciferase, luminescence inhibition; series mostly up to 51 µM
# Description: NIH Chemical Genomics Center [NCGC] NIH Molecular Libraries Probe Production centers Network [MLPCN] MLPCN Grant: R03 MH084179-01 Assay Submitter (PI): Elliot Androphy NCGC Assay Overview: Spinal muscular atrophy (SMA) is caused by insufficient levels of the survival motor neuron protein SMN. The SMN locus on chromosome 5q13 contains two inverted copies of SMN called SMN1 and SMN2 which are 99% identical at the amino acid level. SMN1 is a fully functional protein and SMN2 skips exon 7 90% of the time. Skipping of exon 7 produces non-functional protein product. 10% of the SMN2 protein includes exon 7 and is fully functional. In the SMA disease state, mutations in the SMN1 locus are the cause of the disease state. Because only 10% of SMN2 is of the fully functional form, it is not sufficient to overcome the deficiency produced by the loss of the SMN1 product. A therapy that either increases the amount of SMN2 product made increases the inclusion of exon 7 has been proposed for the treatment of SMA. We have designed an assay to identify small molecules that can increase the amount of functional SMN2 product by appending a luciferase reporter gene after the native SMN2 gene, such that inclusion of exon 7 in the expressed product places the luciferase sequence in frame, thus generating functional luciferase enzyme. One potential source of false positives in the primary screening assay is stabilization of the reporter luciferase via direct binding. This assay attempts to identify such compounds by screening directly for luciferase activity in the absence of the cellular system.
# NCGC Assay Protocol Summary: The primary screen utilizes a luciferase reporter gene assay, combining the promoter and splicing based cassettes in tandem with the major portion of the native SMN1 cDNA, and then transfected into HEK293 cells. Compounds that modulate luciferase signal presumably modulate expression of […]. In this assay, we utilize purified firefly luciferase in lieu of a cellular reporter to identify compounds interacting directly with luciferase in the primary screen. Sequence, Parameter, Value, Description (1) Reagent, 2.5 uL, Enzyme in buffer (note A) (2) Compound, 23 nL, From stock solutions (3) Time, 5 minutes, Room temp (4) Reagent#2.5 ul, Luciferase detection reagent (note B) (5) Detector, 1 sec integrate, Luminescent read on Viewlux (note C) Sigma enzyme (1 mg) considered to be MW 61,000 diluted in 357 ul assay buffer to 50 uM stock. A - Enzyme and buffer consists of 50 mM Tris-acetate pH 7.6, 10 mM Mg acetate 0.05% BSA, 0.01% Tween and 5 nM firefly luciferase B - Detection reagent = britelite plus diluted 1:10 in PBS C - Viewlux settings were 1 second integration medium sensitivity Keywords: Spinal muscular atrophy, SMA, SMN2, high throughput screening, MLSMR, MLPCN, NIH Roadmap, qHTS and NCGC
# Sequence of Luciferin 4-monooxygenase (Photinus pyralis) (P08659 whole entry, looked up, canonical isoform): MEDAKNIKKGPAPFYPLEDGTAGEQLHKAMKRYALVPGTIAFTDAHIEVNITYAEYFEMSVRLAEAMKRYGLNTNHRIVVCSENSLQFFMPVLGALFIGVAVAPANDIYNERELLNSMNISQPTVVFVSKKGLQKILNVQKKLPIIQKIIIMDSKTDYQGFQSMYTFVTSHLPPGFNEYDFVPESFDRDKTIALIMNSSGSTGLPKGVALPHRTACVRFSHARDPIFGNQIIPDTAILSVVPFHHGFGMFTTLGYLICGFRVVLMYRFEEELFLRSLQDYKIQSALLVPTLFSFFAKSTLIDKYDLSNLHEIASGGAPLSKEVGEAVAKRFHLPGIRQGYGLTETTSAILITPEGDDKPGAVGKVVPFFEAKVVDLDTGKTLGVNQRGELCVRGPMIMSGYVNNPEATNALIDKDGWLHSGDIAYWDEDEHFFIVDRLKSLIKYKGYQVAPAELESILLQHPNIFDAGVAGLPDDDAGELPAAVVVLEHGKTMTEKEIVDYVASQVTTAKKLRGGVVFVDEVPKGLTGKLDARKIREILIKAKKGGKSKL
row,Structure (SMILES),Potency
1,CN(C)c1ccccc1-c1csc(N2CCC(C(N)=O)CC2)n1,inactive
2,Cc1ccc(-c2csc(N3CCC(C(N)=O)CC3)n2)cc1,12.7 µM (active)
3,NC(=O)C1CCN(c2nc(-c3cccnc3)cs2)CC1,inactive
4,NC(=O)C1CCN(c2nc(-c3ccccc3C(F)(F)F)cs2)CC1,inactive
5,CN(C)c1cccc(-c2csc(N3CCC(C(N)=O)CC3)n2)c1,12.7 µM (active)
6,CN(C)C(=O)c1cccc(-c2csc(N3CCC(C(N)=O)CC3)n2)c1,inactive
7,CS(=O)(=O)c1ccccc1-c1csc(N2CCC(C(N)=O)CC2)n1,inactive
8,NC(=O)C1CCN(c2nc(-c3ccccc3N)cs2)CC1,inactive
9,NC(=O)C1CCN(c2nc(-c3ccccc3F)cs2)CC1,35.7 µM (active)
10,NC(=O)C1CCN(c2nc(-c3cccc(N)c3)cs2)CC1,inactive
11,CS(=O)(=O)c1cccc(-c2csc(N3CCC(C(N)=O)CC3)n2)c1,inactive
12,NC(=O)C1CCN(c2nc(-c3ccc(F)cc3)cs2)CC1,28.4 µM (active)
13,NC(=O)C1CCN(c2nc(-c3cc4ccccc4o3)cs2)CC1,31.8 µM (active)
14,Cc1noc(C)c1-c1csc(N2CCC(C(N)=O)CC2)n1,inactive
15,NC(=O)C1CCN(c2nc(-c3ccc(Br)cc3)cs2)CC1,40.1 µM (active)
16,NC(=O)C1CCN(c2nc(-c3ccc4ccccc4c3)cs2)CC1,31.8 µM (active)
17,NC(=O)C1CCN(c2nc(-c3ccc4c(c3)OCCO4)cs2)CC1,4.5 µM (active)
18,Cn1ccc2cc(-c3csc(N4CCC(C(N)=O)CC4)n3)ccc21,10.1 µM (active)

# From PubChem BioAssay AID2515 (National Center for Advancing Translational Sciences (NCATS), 2010)
